Experimental data: PubChem BioAssay AID1159580 (chemical genetic matrix, 2015)
In all, about 5,500 compounds went through this assay and about 2,000 (36%) were called active. About 18% were inconclusive and are not listed. No stated cut-off is given here; in the data, active means normalized growth mostly below about 0.91 (no sharp cut-off); inconclusive means no clear call, values can overlap the other calls; inactive means mostly above about 0.92. This is one part of the list.

Assay: chemical genetic growth profiling, strain panel (AID 1159580);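 further: tested at 20 µM; growth read once vehicle control cultures reached saturation at 30 °C; 1 = growth at the plate median or of vehicle wells; lower values mean less growth of the strain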
Settings: growth OD

Measured: normalized growth

CC[C@@H]1[C@@H](O)N2C3C[C@H]1C1C(O)[C@]4(C[C@@H]12)c1ccccc1N(C)[C@@H]34 (some centres not stated)
inactive: S. cerevisiae deletion strains, locus YJR075W, strain HOC1, hits give low values 0.986 | S. cerevisiae deletion strains, locus YKL009W, strain mrt4, hits give low values 1.02 | S. cerevisiae deletion strains, locus YKL068W, hits give low values 0.987 | S. cerevisiae deletion strains, locus YKL085W, strain MDH1 (second series), hits give low values 0.997 | S. cerevisiae deletion strains, locus YKL085W, strain MDH1, hits give low values 0.997 | S. cerevisiae deletion strains, locus YKL160W, strain elf1, hits give low values 1 | S. cerevisiae deletion strains, locus YKL190W, strain CNB1, hits give low values 0.989 | S. cerevisiae deletion strains, locus YKR001C, strain vps1, hits give low values 0.965 | S. cerevisiae deletion strains, locus YKR026C, strain gcn3, hits give low values 1.02 | S. cerevisiae deletion strains, locus YKR091W, strain srl3, hits give low values 1.03 | S. cerevisiae deletion strains, locus YLL001W, strain dnm1, hits give low values 1.02 | S. cerevisiae deletion strains, locus YLL026W, hits give low values 1 | S. cerevisiae deletion strains, locus YLL041C, strain sdh2, hits give low values 1.05 | S. cerevisiae deletion strains, locus YLR027C, strain aat2, hits give low values 1.02 | S. cerevisiae deletion strains, locus YLR039C, strain RIC1, hits give low values 0.985 | S. cerevisiae deletion strains, locus YLR058C, strain SHM2, hits give low values 0.992 | S. cerevisiae deletion strains, locus YLR102C, strain apc9, hits give low values 0.973 | S. cerevisiae deletion strains, locus YLR113W, strain HOG1, hits give low values 0.996 | S. cerevisiae deletion strains, locus YLR221C, strain rsa3, hits give low values 1.01 | S. cerevisiae deletion strains, locus YLR258W, strain gsy2, hits give low values 1.03 | S. cerevisiae deletion strains, locus YLR262C, strain YPT6 (second series), hits give low values 1.01 | S. cerevisiae deletion strains, locus YLR262C, strain YPT6, hits give low values 0.984 | S. cerevisiae deletion strains, locus YLR268W, strain sec22, hits give low values 0.935 | S. cerevisiae deletion strains, locus YLR320W, strain mms22, hits give low values 1.01 | S. cerevisiae deletion strains, locus YLR330W, strain CHS5, hits give low values 0.994 | S. cerevisiae deletion strains, locus YLR342W, strain FKS1 (second series), hits give low values 1.01 | S. cerevisiae deletion strains, locus YLR342W, strain FKS1, hits give low values 1.01 | S. cerevisiae deletion strains, locus YLR357W, strain rsc2, hits give low values 1.09 | S. cerevisiae deletion strains, locus YLR370C, strain arc18, hits give low values 1.03 | S. cerevisiae deletion strains, locus YLR371W, strain rom2, hits give low values 0.975 | S. cerevisiae deletion strains, locus YLR384C, strain iki3, hits give low values 1.03 | S. cerevisiae deletion strains, locus YLR418C, strain cdc73, hits give low values 0.961 | S. cerevisiae deletion strains, locus YML016C, strain PPZ1, hits give low values 0.992 | S. cerevisiae deletion strains, locus YML032C, strain rad52, hits give low values 0.954 | S. cerevisiae deletion strains, locus YML120C, strain ndi1, hits give low values 1.02 | S. cerevisiae deletion strains, locus YML124C, strain tub3, hits give low values 0.982 | S. cerevisiae deletion strains, locus YMR058W, strain fet3, hits give low values 1.01 | S. cerevisiae deletion strains, locus YMR078C, strain ctf18, hits give low values 0.958 | S. cerevisiae deletion strains, locus YMR125W, strain sto1, hits give low values 1.06 | S. cerevisiae deletion strains, locus YMR129W, hits give low values 1.01 | S. cerevisiae deletion strains, locus YMR205C, strain PFK2, hits give low values 1.03 | S. cerevisiae deletion strains, locus YMR223W, strain ubp8, hits give low values 0.996 | S. cerevisiae deletion strains, locus YMR231W, strain pep5, hits give low values 1.03 | S. cerevisiae deletion strains, locus YMR263W, strain SAP30, hits give low values 1 | S. cerevisiae deletion strains, locus YMR307W, strain GAS1, hits give low values 0.974 | S. cerevisiae deletion strains, locus YNL067W, strain RPL9B, hits give low values 0.981 | S. cerevisiae deletion strains, locus YNL071W, strain lat1, hits give low values 1.03 | S. cerevisiae deletion strains, locus YNL128W, strain TEP1, hits give low values 0.991 | S. cerevisiae deletion strains, locus YNL153C, strain GIM3, hits give low values 0.992 | S. cerevisiae deletion strains, locus YNL183C, strain NPR1, hits give low values 0.917 | S. cerevisiae deletion strains, locus YNL209W, strain ssb2, hits give low values 1.04 | S. cerevisiae deletion strains, locus YNL233W, strain BNI4, hits give low values 0.977 | S. cerevisiae deletion strains, locus YNL248C, strain rpa49, hits give low values 1.01 | S. cerevisiae deletion strains, locus YNL250W, strain rad50, hits give low values 0.981 | S. cerevisiae deletion strains, locus YNL271C, strain bni1, hits give low values 0.973 | S. cerevisiae deletion strains, locus YNL298W, strain CLA4, hits give low values 0.968 | S. cerevisiae deletion strains, locus YNL307C, strain MCK1, hits give low values 0.99 | S. cerevisiae deletion strains, locus YNL322C, strain KRE1 (second series), hits give low values 1.05 | S. cerevisiae deletion strains, locus YNL322C, strain KRE1, hits give low values 0.998 | S. cerevisiae deletion strains, locus YNR049C, strain mso1, hits give low values 1.03 | S. cerevisiae deletion strains, locus YNR052C, strain pop2, hits give low values 0.982 | S. cerevisiae deletion strains, locus YOL006C, strain TOP1, hits give low values 0.921 | S. cerevisiae deletion strains, locus YOL012C, strain htz1 0.945 | S. cerevisiae deletion strains, locus YOL147C, strain pex11, hits give low values 0.974 | S. cerevisiae deletion strains, locus YOR001W, strain rrp6, hits give low values 1.02 | S. cerevisiae deletion strains, locus YOR061W, strain CKA2, hits give low values 0.97 | S. cerevisiae deletion strains, locus YOR069W, strain VPS5, hits give low values 0.995 | S. cerevisiae deletion strains, locus YOR070C, strain gyp1, hits give low values 1.03 | S. cerevisiae deletion strains, locus YOR080W, strain dia2, hits give low values 1.04 | S. cerevisiae deletion strains, locus YOR083W, strain WHI5, hits give low values 0.979 | S. cerevisiae deletion strains, locus YOR106W, strain vam3, hits give low values 1.04 | S. cerevisiae deletion strains, locus YOR136W, strain idh2, hits give low values 0.98 | S. cerevisiae deletion strains, locus YOR144C, strain elg1, hits give low values 0.962 | S. cerevisiae deletion strains, locus YOR184W, strain ser1, hits give low values 0.97 | S. cerevisiae deletion strains, locus YOR231W, strain MKK1, hits give low values 1.01 | S. cerevisiae deletion strains, locus YOR265W, strain rbl2, hits give low values 1.03 | S. cerevisiae deletion strains, locus YOR270C, strain vph1, hits give low values 1.14 | S. cerevisiae deletion strains, locus YOR290C, strain snf2, hits give low values 1.02 | S. cerevisiae deletion strains, locus YOR316C, strain cot1, hits give low values 0.975 | S. cerevisiae deletion strains, locus YPL051W, strain arl3, hits give low values 1.02 | S. cerevisiae deletion strains, locus YPL055C, strain LGE1, hits give low values 1 | S. cerevisiae deletion strains, locus YPL078C, strain atp4, hits give low values 1.03 | S. cerevisiae deletion strains, locus YPL106C, strain sse1, hits give low values 1.06 | S. cerevisiae deletion strains, locus YPL240C, strain hsp82, hits give low values 1.02 | S. cerevisiae deletion strains, locus YPL241C, strain CIN2, hits give low values 0.994 | S. cerevisiae deletion strains, locus YPL256C, strain CLN2, hits give low values 0.982 | S. cerevisiae deletion strains, locus YPR119W, strain clb2, hits give low values 0.972 | S. cerevisiae deletion strains, locus YPR141C, strain kar3, hits give low values 0.979 | S. cerevisiae deletion strains, locus YPR163C, strain tif3, hits give low values 0.966 | S. cerevisiae deletion strains, locus YPR167C, strain met16, hits give low values 0.976 | S. cerevisiae deletion strains, strain wtn01, hits give low values 0.963 | S. cerevisiae strains, strain wild type, hits give low values 0.994
